Assay [1] is described as follows: P-glycoprotein substrates identified in KB-3-1 adenocarcinoma cell line, qHTS therapeutic library screen (AID 1346986). Also: nearly all actives have a fitted effect of over 60% in size. In short, it runs like this: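 KB-3-1 parental and colchicine-selected P-gp-overexpressing KB-8-5-11 cells (colchicine omitted during assay), 500 cells/well, dosed in dose-response for 72 h at 37 °C; CellTiter-Glo luminescence. Cytotoxic: curve class -1.1 to -2.4, max response >50%, AC50 < 10 uM.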
Background: Quantitative high-throughput screening tests each substance at several concentrations.

The nature of assay [2]: P-glycoprotein substrates identified in KB-8-5-11 adenocarcinoma cell line, qHTS therapeutic library screen (AID 1346987). Also: nearly all actives have a fitted effect of over 65% in size. Also: potency is read from the fitted curve at half-maximal effect. As to activity change, negative = cytotoxicity: series mostly up to about 44 µM; % is scaled to controls: 0 for no effect and ±100 for the full control effect. In short, it runs like this:
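KB-8-5-11, a colchicine-selected P-gp-overexpressing KB-3-1 subline, was grown without colchicine for the assay. Cells were seeded at 500 cells/well, dosed in concentration-response and incubated 72 h at 37 degree C, 5% CO2. Viability was read by CellTiter-Glo luminescence.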

Assay [3] is described as follows: NS1 protein of Zika virus - qHTS assay to identify small molecule inhibitors in human HEK 293 cells (AID 1347053).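 Also: series mostly up to about 46 µM; plate controls were infected untreated cells for no effect and uninfected cells for full effect; nearly all actives have a fitted effect of over 55% in size.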 In short, it runs like this:
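Following 20 h seeding, HEK 293 cells took compound, then 1 h later ZIKV MR766 (MOI = 0.5). Incubation ran 24 h at 37 C before TR-FRET detection of NS1; a drop in signal indicates inhibition.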

Assay [4] can be described thus: qHTS of pediatric cancer cell lines to identify multiple opportunities for drug repurposing: Primary screen for TC32 cells (AID 1347089). Also: % is scaled to controls: 0 for no effect and ±100 for the full control effect; nearly all actives have a fitted effect of over 60% in size. In short, it runs like this:
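TC32 cells, 500-1,000/well in growth medium, compound-treated 48 h at 37 °C; viability from CellTiter-Glo luminescence. Primary screen: MIPE 11-point (0.78 nM–46 µM final), NPC 8-point (0.59 nM–46 µM final); confirmatory at 11-point dilutions.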

A short description of assay [5]: qHTS of pediatric cancer cell lines to identify multiple opportunities for drug repurposing: Primary screen for A673 cells (AID 1347092). Also: nearly all actives have a fitted effect of over 45% in size. Also: potency is read from the fitted curve at half-maximal effect. As to activity change, negative = cytotoxic: % is scaled to controls: 0 for no effect and ±100 for the full control effect. In short, it runs like this: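 A673 cells (500-1,000 cells/well) were treated 48 hours at 37 degrees C with compounds at 11-point (0.78 nM to 46 µM) or 8-point (0.59 nM to 46 µM) dilutions. Viability read by CellTiter-Glo luminescence; concentration-response curves fitted.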

A short description of assay [6]: qHTS of pediatric cancer cell lines to identify multiple opportunities for drug repurposing: Primary screen for SK-N-MC cells (AID 1347093). Also: potency is read from the fitted curve at half-maximal effect.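 As to activity change, negative = cytotoxic: series mostly up to about 46 µM; plate controls were DMSO neutral control for no effect and bortezomib for full effect.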 In short, it runs like this: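 Metabolically active cells were quantified by ATP-dependent luminescence (CellTiter-Glo, 15 min at room temperature) following 48 h treatment. Cells had been plated at 500-1,000 per well and settled for 5 h beforehand.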

Assay [7] can be described thus: qHTS of pediatric cancer cell lines to identify multiple opportunities for drug repurposing: Primary screen for NB-EBc1 cells (AID 1347095). Also: potency is read from the fitted curve at half-maximal effect.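 As to activity change, negative = cytotoxic: plate controls were DMSO neutral control for no effect and bortezomib for full effect.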 A digest of the protocol: (§1)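 CRCs from 8- or 11-point titrations (lowest final 0.59 nM NPC, 0.78 nM MIPE). Cell viability: CellTiter-Glo after 48 h incubation, 15 min room-temperature development, luminescence imaging.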
Assay [8] is described as follows: qHTS of pediatric cancer cell lines to identify multiple opportunities for drug repurposing: Primary screen for U-2 OS cells (AID 1347096).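 Also: plate controls were DMSO wells for no effect and bortezomib positive control wells for full effect; nearly all actives have a fitted effect of over 50% in size.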 In short, it runs like this:
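Viability after 48 h compound treatment at 37C, 500-1,000 cells/well, read as ATP luminescence with CellTiter-Glo. Primary screens used 11-point (MIPE, 0.78 nM-46 µM) or 8-point (NPC, 0.59 nM-46 µM) final concentrations; follow-up screens used 11-point dilutions.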

The nature of assay [9]: qHTS of pediatric cancer cell lines to identify multiple opportunities for drug repurposing: Primary screen for Saos-2 cells (AID 1347097). Also: nearly all actives have a fitted effect of over 40% in size. Also: potency is read from the fitted curve at half-maximal effect. As to activity change, negative = cytotoxic: % is scaled to controls: 0 for no effect and ±100 for the full control effect. In short, it runs like this: as §1
The nature of assay [10]: qHTS of pediatric cancer cell lines to identify multiple opportunities for drug repurposing: Primary screen for SK-N-SH cells (AID 1347098). Also: nearly all actives have a fitted effect of over 65% in size. Also: potency is read from the fitted curve at half-maximal effect.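 As to activity change, negative = cytotoxic: DMSO served as neutral control and bortezomib at 2.3 µM as positive control; % is scaled to controls: 0 for no effect and ±100 for the full control effect.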 In short, it runs like this: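 Cells (500-1,000/well) rested 5 h, then received compounds for 48 h; metabolically active cells were measured by CellTiter-Glo luminescence. Final concentrations spanned up to 46 µM (MIPE, 11-point) or 0.59 nM-46 µM (NPC, 8-point) in primary screens, 11-point in follow-ups.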

Assay [11] in a line: qHTS of pediatric cancer cell lines to identify multiple opportunities for drug repurposing: Primary screen for DAOY cells (AID 1347090). Also: nearly all actives have a fitted effect of over 55% in size. Also: potency is read from the fitted curve at half-maximal effect.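 As to activity change, negative = cytotoxic: series mostly up to about 46 µM; plate controls were DMSO for no effect and bortezomib for full effect.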 A digest of the protocol:
(§2)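 Viability measured as metabolically active cells via CellTiter-Glo luminescence following 48 hours of compound exposure, 11-point dilutions in confirmatory testing. 500-1,000 cells/well plated 5 hours before dosing; controls were DMSO and 2.3 µM bortezomib.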

Assay [12] can be described thus: qHTS of pediatric cancer cell lines to identify multiple opportunities for drug repurposing: Primary screen for SJ-GBM2 cells (AID 1347091).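 Also: plate controls were DMSO neutral control for no effect and bortezomib for full effect.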 In short, it runs like this:
as §2

A short description of assay [13]: qHTS of pediatric cancer cell lines to identify multiple opportunities for drug repurposing: Primary screen for BT-37 cells (AID 1347094). Also: potency is read from the fitted curve at half-maximal effect.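 As to activity change, negative = cytotoxic: series mostly up to about 57 µM; plate controls were DMSO for no effect and bortezomib for full effect.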 In short, it runs like this: as §1

Several values for one entry are separate records, joined by “and”; a condition that tells them apart may be missing. Equal entries are not always repeated. Inconclusive results are not listed. The source holds several records for some structures; these can differ, active in one and inactive in another. Activity calls are given as the source filed them. Calls follow the shape of the dose curve; as a rule, active = well fitted curve in the direction sought with a large enough effect; inconclusive = small, poorly fitted or top-dose-only effect, or another doubt; inactive = no such curve, though single readings can be large; an effect the other way counts as inactive or inconclusive.

In the case of `Cc1ccccc1C(C(=O)NC1CCCCC1)N(C(=O)CNc1ccc(C#N)cc1)c1cccc(F)c1` (stereo not drawn), the Potency entry in [1], in [2], in assay [3], in assay [4], in assay [5] and in assay [6] was “inactive” in each case. The Potency result in assay [8] and in assay [10] was “inactive” throughout. The Potency in [7] was 23.5 µM (active); in [9], 18.7 µM (active).

In the case of `CCN1C[C@H](C)n2c(c(O)c3c(=O)n(Cc4ccc(F)c(Cl)c4)nc(C(=O)NC)c32)C1=O`, the Potency entry in assay [1], in assay [2], in assay [3], in assay [4], in [11] and in [12] was “inactive” each time. In addition, the Potency result in [5], in [6], in assay [13], in assay [7], in assay [8] and in [9] was “inactive” throughout. Also, the Potency result in assay [10] was “inactive”.

As to `C[C@@H](NC(=O)c1ncnc(N)c1Cl)c1ncc(C(=O)Nc2cc(C(F)(F)F)c(Cl)cn2)s1`, the Potency result in assay [1], in assay [2], in assay [3], in [4] and in [8] was “inactive” each time. Moreover, the Potency in assay [5] was 18.7 µM (active); in [6] it was 16.6 µM (active); in [7], 14.8 µM (active); in assay [10] it was 19.2 µM (active).

For the molecule `CCCCn1c(=O)n(Cc2ccccc2F)c(=O)c2[nH]c(Cc3ccc(NC(C)=O)cc3)nc21`, the Potency result in assay [1], in assay [2], in assay [3], in assay [4], in assay [12] and in assay [13] was “inactive” each time. Moreover, the Potency result in [7], in assay [8] and in assay [9] was “inactive” each time. Further, the figures for the Potency in assay [11], in assay [6] and in [10] were 23.5 µM (active), 10.5 µM (active) and 27.1 µM (active), respectively.

On to `CC1C(=O)OC2C(O)C34C5CC(C(C)(C)C)C36C(OC(=O)C6O)OC4(C(=O)O5)C12O` (stereo not drawn), for which the Potency entry in assay [1], in [2], in assay [3], in assay [4], in assay [8] and in [9] was “inactive” throughout. Moreover, the Potency was 18.7 µM (active) in assay [5], 29.6 µM (active) in [6] and 14.8 µM (active) in [7].

For `CCC=CC[C@H]1C(=O)CC[C@@H]1CC(=O)OC`, the Potency result in assay [1], in assay [2], in assay [3], in assay [4], in assay [12] and in [5] was “inactive” throughout. Moreover, the Potency entry in [7], in assay [8] and in [9] was “inactive” each time. Besides, the Potency in assay [10] was 19.2 µM (active).

Consider `COC(=O)[C@H](c1ccccc1Cl)N1CCc2sccc2C1`, for which the Potency entry in [1], in assay [2], in assay [3], in assay [4], in [11] and in assay [12] was “inactive” each time. In addition, the Potency result in assay [7] and in [8] was “inactive” each time. The Potency in [5] was 1.48 µM (active).

With `Cn1c(=O)c(-c2c(Cl)cccc2Cl)cc2cnc(Nc3cccc(C(=O)O)c3)nc21`, the Potency result in assay [1], in assay [3], in assay [4], in assay [13] and in assay [10] was “inactive” throughout. The Potency entry in assay [2] is “inactive and 4.61 µM (active)”; in assay [11], 0.372 µM (active); in assay [6] it was 0.0935 µM (active); in [7], 1.32 µM (active); in [9] it was 0.743 µM (active).

For `CN[C@H]1[C@@H](O[C@@H]2[C@H](O[C@@H]3[C@@H](O)[C@@H](O)[C@@H](N=C(N)N)[C@@H](O)[C@@H]3N=C(N)N)O[C@H](C)[C@@]2(O)C=O)O[C@@H](CO)[C@@H](O)[C@H]1O`, the outcome in assay [1] is “inactive [at 9.29 µM]”. Further, in [2], the activity change, negative = cytotoxicity was 9.82% [at 9.29 µM] (inactive). Also, the Potency entry in assay [3] is “inactive”. Moreover, the activity change, negative = cytotoxic in assay [4] was 6.69% [at 9.17 µM] (inactive); in [12], 13.3% [at 9.22 µM] (inactive); in [5] it was -1.15% [at 9.22 µM] (inactive); in assay [6] it was -4.87% [at 9.22 µM] (inactive); in [13], 3.99% [at 11.5 µM] (inactive); in [7], 7.3% [at 9.22 µM] (inactive). Moreover, the activity change, negative = cytotoxic in assay [10] is 18.9% [at 11.4 µM] (inactive).

On to `OC[C@H]1O[C@@H](Oc2ccc(O)cc2)[C@H](O)[C@@H](O)[C@H]1O`, for which the Potency entry in assay [1], in assay [2], in [3], in [4], in [12] and in [13] was “inactive” in each case. For the same molecule, the Potency entry in assay [7], in assay [8] and in assay [10] was “inactive” each time. For the same molecule, the Potency in assay [6] is 13.2 µM (active).

Turning to `Nc1[nH]nc2nnc(-c3c(-c4ccccc4)nn4ccccc34)cc12`, the Potency entry in assay [1], in assay [2], in assay [3] and in [4] was “inactive” throughout. Also, the Potency in assay [11] is 2.96 µM (active); in assay [5], 1.48 µM (active); in [6], 0.0332 µM (active); in [13], 2.73 µM (active); in assay [7], 3.32 µM (active); in [9], 9.35 µM (active). Also, the Potency in [10] is 4.29 µM (active).

With `COc1cc2ncnc(Nc3cc(Br)c(O)c(Br)c3)c2cc1OC`, the Potency result in assay [1], in assay [2], in assay [3], in [4] and in assay [8] was “inactive” each time. Further, the figures for the Potency in assay [5] and in assay [6] were 0.0118 µM (active) and 0.0066 µM (active), respectively.

Take `COc1cc(Nc2nc3ccccc3nc2NS(=O)(=O)c2ccc(NC(=O)c3ccc(C)c(OC)c3)cc2)cc(OC)c1`: the Potency entry in assay [1], in assay [2], in [3] and in [4] was “inactive” throughout. Besides, the Potency in assay [5] was 23.5 µM (active); in assay [6], 26.4 µM (active); in assay [7], 26.4 µM (active); in [10], 24.1 µM (active).

Regarding `Cc1cc2c(cc1C1(c3ccc(C(=O)O)cn3)CC1)C(C)(C)CCC2(C)C`, the Potency entry in assay [1], in assay [2], in assay [3], in [4], in [11] and in assay [6] was “inactive” in each case. Moreover, the Potency entry in [13], in assay [8] and in [10] was “inactive” each time.

For the molecule `O=C1C(c2c(O)[nH]c3ccccc23)=Nc2ccccc21`, the Potency result in assay [1], in assay [2], in [3], in assay [4] and in assay [8] was “inactive” in each case. For the same molecule, the Potency was 0.59 µM (active) in [11], 0.59 µM (active) in [5] and 0.118 µM (active) in assay [6].

Take `CNc1nc(Nc2ccc(C(=O)N3CCOCC3)cc2OC)ncc1Cl`: the Potency result in [1], in assay [2], in [3], in [4], in assay [12] and in assay [5] was “inactive” in each case. Besides, the Potency entry in assay [7] and in [8] was “inactive” each time.

The values above are taken from PubChem BioAssay (NCATS).
